Our source for the growth values is PubChem BioAssay (NCI).

This is part of a sample that, as a whole, favours compounds with a hit. Of some 83,000 tested, about 20% had one in any assay.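 Treatment: one concentration, 48 hours, 96-well format. Scoring: percent growth, with anything below 10 considered active.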 Unmarked numbers belong to inactive results. Activity calls are given as the source filed them.

Some test systems named below: K-562 leukemia; MDA-MB-231 breast; RXF 393 renal; SF-268 CNS; SF-295 CNS; SF-539 CNS; UACC-257 melanoma; M14 melanoma; HCT-15 colon; SNB-75 CNS; SNB-19 CNS; U251 CNS; SK-MEL-5 melanoma; UACC-62 melanoma; LOX IMVI melanoma; SK-MEL-28 melanoma; MALME-3M melanoma; HT29 colon; PC-3 prostate; SK-MEL-2 melanoma.
What all share (assay): NCI-60 one-dose screen, 48 h (100 = growth as untreated, 0 = no growth, -100 = all killed)
Details in all cases: 10 µM unless noted

As to `COc1ccc(-c2cc(Cc3cccs3)c(=O)n(Cn3cncn3)n2)cc1`, the growth is 98.3% in the assay on K-562 leukemia; 87.5% in the assay on MDA-MB-231 breast; 110% with RXF 393 renal; 110% with SF-268 CNS; 98.9% in the assay with SF-295 CNS; 101% in the assay with SF-539 CNS. Also, the growth was 105% in the assay on UACC-257 melanoma; 107% in the assay with M14 melanoma; 101% in the assay with HCT-15 colon; 106% in the assay on SNB-75 CNS; 91.8% in the assay with SNB-19 CNS; 97.2% in the assay on U251 CNS. The growth in the assay with SK-MEL-5 melanoma was 92.9%; with UACC-62 melanoma, 86.2%; in the assay on LOX IMVI melanoma it was 98%; in the assay on SK-MEL-28 melanoma it was 108%.
Turning to `CN1CCCC1c1cccnc1` (stereo not given), the growth in the assay with K-562 leukemia was 106%; with MALME-3M melanoma, 128%; in the assay with MDA-MB-231 breast, 97.3%; in the assay on SF-268 CNS it was 111%; in the assay with SF-295 CNS, 124%; in the assay with SF-539 CNS it was 85.2%. The growth with M14 melanoma was 119%; in the assay on HCT-15 colon it was 100%; in the assay on HT29 colon it was 115%; in the assay with SNB-75 CNS, 99.7%; with SNB-19 CNS, 105%; in the assay on U251 CNS, 97.1%. In addition, the growth was 48.7% in the assay with PC-3 prostate; 87.7% with SK-MEL-5 melanoma; 94.1% in the assay with UACC-62 melanoma; 100% with LOX IMVI melanoma; 101% in the assay with SK-MEL-28 melanoma; -0.647% (active) in the assay on SK-MEL-2 melanoma.
Regarding `COc1ccc(/C=C2\COc3ccc(O)c(O)c3C2=O)cc1OC`, the growth is 0.0834% (active) with K-562 leukemia; -57.4% (active) in the assay on MALME-3M melanoma; -2.32% (active) with MDA-MB-231 breast; 9.74% (active) with SF-268 CNS; 72.2% in the assay with SF-295 CNS; -55.4% (active) with SF-539 CNS. For the same molecule, the growth was 31.4% with UACC-257 melanoma; -39.4% (active) in the assay with HCT-15 colon; 8.1% (active) with HT29 colon; 42.1% in the assay on SNB-75 CNS; 22.4% in the assay on SNB-19 CNS; 5.85% (active) with U251 CNS. The growth was 11.7% in the assay on PC-3 prostate, -29.4% (active) with UACC-62 melanoma, 57.2% in the assay with SK-MEL-28 melanoma and 76% in the assay on SK-MEL-2 melanoma.
Turning to `CC1=CSC2=NCCN12`, the growth was 101% in the assay on K-562 leukemia; 122% in the assay with MDA-MB-231 breast; 121% with RXF 393 renal; 102% in the assay on SF-268 CNS; 132% in the assay with SF-295 CNS; 95.8% in the assay with SF-539 CNS. Moreover, the growth with UACC-257 melanoma was 116%; in the assay with M14 melanoma it was 108%; with HCT-15 colon, 109%; with SNB-75 CNS, 98.4%; in the assay with SNB-19 CNS, 101%; in the assay on U251 CNS it was 109%. The growth in the assay with SK-MEL-5 melanoma is 106%; with UACC-62 melanoma, 100%; in the assay on LOX IMVI melanoma it was 94.4%; in the assay on SK-MEL-28 melanoma, 118%.
Turning to `CCCCCCC(C)(O)c1ccccc1` (stereo not given), the growth with K-562 leukemia was 101%; with MDA-MB-231 breast, 109%; with RXF 393 renal, 124%; in the assay on SF-268 CNS, 107%; in the assay with SF-295 CNS, 125%; in the assay on SF-539 CNS, 110%. Besides, the growth is 115% in the assay with UACC-257 melanoma; 105% with M14 melanoma; 110% in the assay on HCT-15 colon; 90.6% in the assay on SNB-75 CNS; 104% in the assay on SNB-19 CNS; 109% in the assay on U251 CNS. In addition, the growth was 109% in the assay on SK-MEL-5 melanoma, 96.5% in the assay with UACC-62 melanoma, 92% in the assay on LOX IMVI melanoma and 115% in the assay with SK-MEL-28 melanoma.
Take `C[N+]1(CCC[N+]2(C)C[C@@H]3[C@H](C2)[C@@H]2C=C[C@H]3C2)CCOCC1` (stereo not given in full): the growth was 110% in the assay with K-562 leukemia; 104% with MDA-MB-231 breast; 121% with RXF 393 renal; 115% in the assay with SF-268 CNS; 113% in the assay on SF-295 CNS; 100% in the assay with SF-539 CNS. Besides, the growth in the assay with UACC-257 melanoma was 112%; with M14 melanoma, 108%; in the assay on HCT-15 colon it was 91.4%; in the assay with SNB-75 CNS it was 103%; with SNB-19 CNS it was 107%; with U251 CNS it was 109%. Besides, the growth is 106% in the assay with SK-MEL-5 melanoma, 97.7% in the assay with UACC-62 melanoma, 96% in the assay with LOX IMVI melanoma and 109% in the assay on SK-MEL-28 melanoma.
For the molecule `CC12CCCCC1C(C(N)=O)C(=O)O2` (stereo not given), the growth in the assay on K-562 leukemia is 102%; in the assay with MALME-3M melanoma, 120%; in the assay with MDA-MB-231 breast it was 101%; in the assay with SF-295 CNS, 109%; in the assay with SF-539 CNS, 112%; in the assay on UACC-257 melanoma, 107%. For the same molecule, the growth with M14 melanoma was 104%; in the assay with HCT-15 colon it was 106%; in the assay on HT29 colon, 112%; with SNB-75 CNS, 96.1%; with SNB-19 CNS, 100%; in the assay with U251 CNS, 104%. For the same molecule, the growth with PC-3 prostate was 101%; in the assay with UACC-62 melanoma, 98.8%; in the assay on LOX IMVI melanoma, 96.4%; in the assay on SK-MEL-28 melanoma, 105%; in the assay on SK-MEL-2 melanoma, 104%.
Turning to `CCC1(c2ccccc2)Oc2ccccc2-n2c(C#N)c3ccccc3c2C1=O` (stereo not given), the growth is 86.7% with K-562 leukemia; 98.5% with MDA-MB-231 breast; 101% in the assay with SF-268 CNS; 93.3% with SF-295 CNS; 105% in the assay with SF-539 CNS; 90.5% with UACC-257 melanoma. Also, the growth was 94.3% with M14 melanoma; 94% in the assay with HCT-15 colon; 96.8% in the assay with HT29 colon; 95.9% in the assay with SNB-75 CNS; 106% with SNB-19 CNS; 96.7% in the assay with U251 CNS. Also, the growth in the assay with PC-3 prostate was 93.8%; in the assay with SK-MEL-5 melanoma it was 100%; in the assay with LOX IMVI melanoma it was 103%; with SK-MEL-28 melanoma it was 114%; with SK-MEL-2 melanoma, 103%.
Take `N#Cc1c2ccccc2c2n1-c1ccccc1OC(c1ccccc1)C2=O` (stereo not given): the growth in the assay with K-562 leukemia was 13%; in the assay on MDA-MB-231 breast it was 22.3%; with SF-268 CNS, 30.1%; in the assay on SF-295 CNS it was 16.3%; with SF-539 CNS, 77.2%; in the assay with UACC-257 melanoma, 53.3%. Moreover, the growth is 41.4% in the assay with M14 melanoma; 13.8% in the assay with HCT-15 colon; 23.1% in the assay on HT29 colon; 24.2% with SNB-75 CNS; 23.5% in the assay with SNB-19 CNS; 17.9% in the assay on U251 CNS. Moreover, the growth in the assay on PC-3 prostate was 32.1%; in the assay on SK-MEL-5 melanoma, 10.6%; with LOX IMVI melanoma, 9.92% (active); in the assay on SK-MEL-28 melanoma, 93.8%; in the assay with SK-MEL-2 melanoma it was 59.9%.
As to `O[C@@H]1Cc2ccc3ccccc3c2N[C@H](c2ccoc2)C1`, the growth with K-562 leukemia is 102%; in the assay with MDA-MB-231 breast, 96.2%; with RXF 393 renal it was 108%; in the assay on SF-268 CNS, 105%; in the assay with SF-295 CNS, 110%; in the assay on SF-539 CNS it was 93.6%. In addition, the growth in the assay on UACC-257 melanoma is 105%; in the assay with M14 melanoma it was 101%; in the assay with HCT-15 colon, 111%; in the assay on SNB-75 CNS it was 95.5%; in the assay on SNB-19 CNS, 102%; in the assay with U251 CNS, 100%. Moreover, the growth in the assay with SK-MEL-5 melanoma was 92.8%; with UACC-62 melanoma, 101%; in the assay with LOX IMVI melanoma, 92.7%; with SK-MEL-28 melanoma, 125%.
